In PubChem BioAssay:

Assays:
[1] = system: Human papillomavirus type 1a protein E7 (residues 44-93); experiment: HPV1a E7 fragment binders on microarrays, primary screen, biochemical, small-molecule microarray, residues 44-93, 635 nm fluorescence (AID 1108); conditions: small-molecule microarray binding, fluorescence 635 nm; higher = more signal;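 also: E7 fragment applied at 1 µg/mL in TBST for 1 h at 4 C; score combines spot fluorescence with its signal to noise ratio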
[2] = modulators of HCV replicon luciferase signal, primary screen, HCV replication inhibitor project, Huh7 cells, luciferase reporter (AID 1109); conditions: 48 h, higher = more signal;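 also: huh7 hepatoma cells harbouring a luciferase neomycin HCV replicon reporter; luciferase luminescence as measure of HCV replicon replication; test concentration not given here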
[3] = target: Left-right determination factor 2 (Homo sapiens) (UniProt O00292); experiment: LEFTY2 binders on small-molecule microarrays, primary screen, biochemical, small-molecule microarray, 635 nm fluorescence scan (AID 1110); conditions: LEFTY2 binding, higher = more signal
Left-right determination factor 2 (Homo sapiens), sequence (O00292 whole entry, looked up): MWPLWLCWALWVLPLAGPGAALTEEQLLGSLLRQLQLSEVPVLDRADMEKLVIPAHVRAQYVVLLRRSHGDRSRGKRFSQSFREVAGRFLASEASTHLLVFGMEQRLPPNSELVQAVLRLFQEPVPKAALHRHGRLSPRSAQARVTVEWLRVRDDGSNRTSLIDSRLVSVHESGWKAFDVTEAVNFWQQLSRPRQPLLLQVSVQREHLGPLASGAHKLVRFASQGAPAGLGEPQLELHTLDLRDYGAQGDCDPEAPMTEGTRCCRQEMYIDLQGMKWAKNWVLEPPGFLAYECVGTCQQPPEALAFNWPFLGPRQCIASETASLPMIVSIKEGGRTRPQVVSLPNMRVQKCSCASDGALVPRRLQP

[4] = target: Calmodulin-1 (Homo sapiens) (UniProt P0DP23); experiment: CALM1 binders on microarrays, EGTA buffer, profiling panel, biochemical, small-molecule microarray, Cy5-labelled CALM1 (AID 1111); conditions: Cy5-CALM1 binding fluorescence, higher = more signal;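 also: labelled calmodulin applied in Tris saline Tween buffer holding calcium plus EGTA and DTT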
[5] = target: Calmodulin-1 (Homo sapiens) (UniProt P0DP23); experiment: calcium-bound CALM1 binders on microarrays, profiling panel, artefact control for SMM control-protein annotation, biochemical, small-molecule microarray, Cy5-labelled CALM1, plus calcium (AID 1112); conditions: Cy5-CALM1 binding fluorescence, higher = more signal;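 also: score merges spot fluorescence with signal to noise from triplicate slides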
[6] = small-molecule microarray binders of probe aWnt5a, primary screen, biochemical, biotinylated probe, 635/667 nm fluorescence (AID 1113); conditions: higher = more signal;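 also: score merges 667 nm fluorescence intensity with signal-to-noise per printed feature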
[7] = small-molecule microarray binders of probe aShh, primary screen, biochemical, biotinylated probe, 635/667 nm fluorescence (AID 1114); conditions: higher = more signal;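 also: probe is biotin-labelled aShh protein from a stem cell growth factor screen; measures binding of labelled protein to compounds printed on the slide; score merges feature fluorescence at 667 nm with signal-to-noise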
[8] = small-molecule microarray binders of probe aNog, primary screen, biochemical, biotinylated probe, 635/667 nm fluorescence (AID 1115); conditions: higher = more signal;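 also: probe is biotinylated aNog protein used at 0.15 µg/mL for 1 h at 4 C; z-score combines 667 nm fluorescence of each spot with its signal to noise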
[9] = target: Torsin-1A-interacting protein 1 (Homo sapiens) (UniProt Q5JTV8); experiment: LAP1 binders from COS7 cell lysate, primary screen, small-molecule microarray, 635/667 nm fluorescence (AID 1116); conditions: COS7-hLAP1 lysate binding, 635 nm fluorescence, higher = more signal
Torsin-1A-interacting protein 1 (Homo sapiens), sequence (Q5JTV8 whole entry, looked up): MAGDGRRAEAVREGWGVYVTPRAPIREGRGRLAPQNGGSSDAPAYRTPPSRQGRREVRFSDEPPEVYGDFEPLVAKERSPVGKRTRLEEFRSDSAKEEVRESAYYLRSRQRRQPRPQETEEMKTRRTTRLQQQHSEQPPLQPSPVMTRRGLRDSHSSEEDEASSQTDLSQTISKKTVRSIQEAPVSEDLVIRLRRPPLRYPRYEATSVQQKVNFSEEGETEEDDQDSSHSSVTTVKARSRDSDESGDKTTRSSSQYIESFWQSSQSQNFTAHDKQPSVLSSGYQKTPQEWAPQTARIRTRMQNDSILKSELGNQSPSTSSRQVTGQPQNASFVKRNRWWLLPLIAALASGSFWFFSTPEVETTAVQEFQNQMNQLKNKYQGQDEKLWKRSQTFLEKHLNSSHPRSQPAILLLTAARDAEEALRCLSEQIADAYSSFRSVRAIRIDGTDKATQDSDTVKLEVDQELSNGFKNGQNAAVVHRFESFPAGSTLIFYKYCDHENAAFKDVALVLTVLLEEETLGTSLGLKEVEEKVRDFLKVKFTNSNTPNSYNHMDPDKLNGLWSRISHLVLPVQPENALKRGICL

[10] = target: Alpha-bungarotoxin (Bungarus multicinctus) (UniProt P60615); experiment: alpha-bungarotoxin binders on microarray, profiling panel, artefact control for SMM control protein annotation, biochemical, small-molecule microarray, Alexa647 label, 635/667 nm fluorescence (AID 1117); conditions: alpha-BTX-A647 binding fluorescence, higher = more signal
Alpha-bungarotoxin (Bungarus multicinctus), sequence (P60615 whole entry, looked up): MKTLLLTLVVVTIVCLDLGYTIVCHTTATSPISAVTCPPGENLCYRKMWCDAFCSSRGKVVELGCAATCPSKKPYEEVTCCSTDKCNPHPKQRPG

| SMILES | composite z-score [1] | z-score [2] | composite z-score [3] | composite z-score [4] | composite z-score [5] | composite z-score [6] | composite z-score [7] | composite z-score [8] | composite z-score [9] | composite z-score [10] |
| --- | --- | --- | --- | --- | --- | --- | --- | --- | --- | --- |
| O=C1C2C=CC(C(O)c3cccc4ccccc34)N(Nc3ccccc3F)C2C(=O)N1c1ccccc1 (stereo not given) | 1.45 | -0.69 | 0.264 | 1.84 | 0.895 | 0.0554 | 0.14 | 0.737 | 1.4 | 2.15 |
| C=CCNC(=O)[C@@H]1[C@H]2C(=O)O[C@H](c3ccccc3)[C@H](c3ccccc3)N2[C@H](c2ccc(OCCO)cc2)[C@@]12C(=O)Nc1ccc(C#CCC(C(=O)OC)C(=O)OC)cc12 | 0.637 | -2.18 | 0.608 | 0.263 | -0.224 | 0.105 | 0.147 | 0.914 | 1.19 | 1.8 |
| Cc1nc2cc(Br)ccc2c(=O)o1 | 0.686 | -0.569 | 0.4 | 0.66 | 0.202 | -0.198 | -0.481 | -0.483 | 0.197 | 0.206 |
| C[N+](C)(C)CCCCNC(=O)[C@H]1C[C@H]2C(=O)N3CCC[C@H]3C(=O)N2[C@H]1c1cccc(OCCO)c1 | -1.09 | -0.884 | 0.766 | -0.858 | 1.03 | -0.0721 | 0.0141 | 0.0043 | 0.854 | -0.912 |
| CC(C)NC(=O)[C@@H]1c2ccccc2C(=O)N(C2Cc3ccccc3C2)[C@H]1c1ccc(CO)cc1 | 1.41 | -1.31 | 0.25 | 0.344 | -0.225 | 0.0142 | -0.366 | -0.449 | 0.724 | 0.399 |
| COC(=O)[C@@]1(CCC(=O)OC(C)(C)C)N=C(c2ccc(OCCCO)cc2)O[C@H]1c1ccccc1N=[N+]=[N-] | 0.799 | -1.85 | -0.0736 | 1.17 | 0.356 | 0.0101 | 0.178 | -0.193 | 1.06 | 0.654 |
| CO[C@H]1O[C@H](CO)[C@@H](OC(=O)Nc2ccccc2)[C@H](OC(=O)Nc2ccccc2)[C@@H]1OC(=O)Nc1ccccc1 | 1.39 | -1.93 | 0.179 | 0.928 | -0.136 | 0.111 | -0.0793 | -0.541 | 0.835 | 0.796 |
| COc1ccc(/C=C/C=O)cc1 | -0.15 | 0.788 | 0.0844 | -1.14 | -0.732 | -0.228 | -0.253 | 0.148 | 0.0921 | -0.117 |
| COC(=O)C(CC#Cc1ccc2c(c1)[C@]1(C(=O)N2)[C@H](c2ccc(OCCO)cc2)N2[C@H](c3ccccc3)[C@H](c3ccccc3)OC(=O)[C@H]2[C@@H]1C(=O)N1CCc2cc(OC)c(OC)cc2C1)C(=O)OC | 1.4 | -1.01 | 0.459 | 1.66 | 0.236 | 0.296 | 0.191 | -0.422 | 1.58 | 1.77 |
| CC(=O)NCCCC[C@@H]1NC(=O)[C@@H]2C[C@H](C(=O)NCCCCCNC(=O)CS)[C@H](c3cccc(OCCO)c3)N2C1=O | -0.0596 | -0.652 | 0.837 | -0.646 | -0.754 | -0.214 | -0.0533 | -0.0533 | -0.443 | -0.0629 |
| O=C1C[C@@](C(=O)NC2CC2)(c2ccc([N+](=O)[O-])cc2)[C@@H](c2ccc(CO)cc2I)N1C1CCCCC1 | 1.43 | -1.97 | 0.434 | 0.581 | -0.183 | -0.101 | 0.0756 | 0.217 | 0.388 | 1.24 |
| C#C[C@H](O[Si](C#Cc1ccc(Oc2ccccc2)cc1)(C(C)C)C(C)C)c1ccccc1 | 0.922 | -1.73 | 0.764 | -0.355 | -0.571 | -0.0519 | -0.248 | -0.244 | 0.692 | 0.495 |
| CCCCCCc1nc(-c2ccc(OC)nc2)cc2c1[Si](C(C)C)(C(C)C)O[C@H]2c1ccccc1 | -0.103 | -0.657 | 0.28 | -0.0918 | 0.176 | -0.176 | 0.108 | -0.234 | -0.476 | 0.0237 |
| CC(C)C(=C=CC[C@@H](O)c1ccc(OCCO)cc1)C[C@@H](O)c1ccccn1 | 0.323 | -0.218 | 1.21 | -0.315 | -0.113 | -0.0721 | -0.0709 | -0.0926 | 1.08 | -0.0878 |
| Cc1ccc(S[C@]2(C(=O)NC3CC3)CC(=O)N(Cc3ccccc3)[C@@H]2c2ccc(CO)cc2I)cc1 | 0.477 | -1.9 | -1.2 | -0.351 | -0.149 | -0.0221 | -0.0794 | 0.503 | -0.0172 | -0.734 |
| Cc1ccc(S[C@]2(C(=O)NCCCN(C)C)CC(=O)N(Cc3cc(C(F)(F)F)cc(C(F)(F)F)c3)[C@@H]2c2ccc(CO)cc2)cc1 | -0.224 | 0.478 | -0.286 | 0.136 | 0.499 | -0.152 | -0.0769 | -0.29 | 0.523 | 0.182 |
| CC(C)=CCCC(C)=CC(O)C1C=CC2C(=O)N(C)C(=O)C2N1Nc1ccccc1 (stereo not given) | 1.45 | -2.28 | 0.457 | 1.99 | 0.73 | 0.0597 | -0.0362 | 1.3 | 0.524 | 2.04 |

| SMILES | composite z-score [1] | z-score [2] | composite z-score [3] | composite z-score [4] | composite z-score [5] | composite z-score [6] | composite z-score [7] | composite z-score [8] | composite z-score [9] | composite z-score [10] |
| --- | --- | --- | --- | --- | --- | --- | --- | --- | --- | --- |
| [N-]=[N+]=NCc1ccccc1[C@@H]1OC(c2ccc(OCCCO)cc2)=N[C@]1(Cc1ccccc1)C(=O)NCC(O)CO (stereo not given in full) | -0.0042 | -1.16 | -0.559 | 0.168 | 0.305 | 0.262 | 0.559 | 1.99 | 1.95 | 2.68 |
| COC(=O)[C@H](Cc1ccccc1)N1CC2=C[C@@H](C3CC3)n3c(=O)n(C)c(=O)n3[C@H]2[C@@H]1[C@@H](O)Cc1ccccc1 | 1.35 | -1.08 | 0.41 | -0.319 | 0.0057 | -0.0718 | -0.0035 | 0.0121 | 0.685 | -0.0518 |
| NC(=O)[C@@H]1[C@H]2C(=O)O[C@H](c3ccccc3)[C@H](c3ccccc3)N2[C@H](c2ccc(O)cc2)[C@@]12C(=O)Nc1ccccc12 | 0.812 | -1.1 | -2.27 | -0.395 | -0.127 | -0.127 | -0.0553 | 0.264 | -1.02 | -0.674 |
| COC(=O)[C@@]1(Cc2ccc(OC)cc2)[C@@H]2C(=CC(=O)[C@H]2CC(=O)C(=O)N2CCCC2)CN1C(=O)c1ccccc1 | -0.514 | -1.88 | -0.505 | 0.946 | 0.713 | 0.368 | 1.06 | 1.04 | 0.674 | 0.15 |
| CCCC[C@H]1OB(O)C[C@H]2C1=C(COC)Cn1c(=O)n(-c3ccccc3)c(=O)n12 | 0.039 | -0.673 | 0.358 | -0.215 | -0.421 | -0.0792 | -0.0977 | 0.445 | 0.0892 | 0.0547 |
| COC(=O)[C@@]1(Cc2ccc(F)cc2)[C@H]2c3cc(C(=O)N(C)C)n(Cc4cc(F)c(F)c(F)c4)c3C[C@H]2CN1C(=O)c1ccccc1 | 1.32 | -2.75 | -0.323 | 1.6 | 1.01 | 0.245 | 0.566 | 2.27 | 1.16 | 1.17 |
| C=CCOC(=O)[C@H]1[C@@H]2C(=O)O[C@@H](c3ccccc3)[C@@H](c3ccccc3)N2[C@@H](c2ccc(OCCOC(=O)[C@@H]3C[C@@H]4C(=O)N[C@@H](CCCCNC(C)=O)C(=O)N4[C@@H]3c3ccc(O)cc3)cc2)[C@]12C(=O)Nc1ccccc12 | 1.32 | -0.413 | 0.515 | 1.72 | 0.365 | -0.0704 | 0.196 | 0.45 | 0.622 | 2.51 |
| C=C(C)[C@@H]1CC=C(C(O)C2C=CC3C(=O)N(C)C(=O)C3N2Nc2ccccc2)CC1 (stereo not given in full) | 1.35 | -0.626 | 0.658 | -0.27 | -0.74 | 0.0004 | -0.142 | -0.144 | 0.296 | 0.429 |
| CCCC#C[Si](O[C@H](CC)c1cn(Cc2cccc(Cl)c2)nn1)(C(C)C)C(C)C | 1.3 | -0.113 | 0.431 | 0.0375 | 0.169 | -0.0944 | -0.153 | -0.307 | 0.545 | -0.2 |
| C=C[C@H](CO)NS(=O)(=O)c1ccc(Br)cc1 | 1.05 | 0.109 | 0.375 | 0.158 | -0.268 | -0.096 | -0.2 | -0.266 | 0.306 | 0.275 |
| O=C1c2ccccc2[C@](Cc2ccccc2I)(C(=O)NCCN2CCOCC2)[C@H](c2ccc(CO)cc2)N1C1CCCCC1 | 0.994 | -2.48 | 0.804 | 1.13 | 0.315 | 0.0286 | 0.359 | 0.0308 | 0.494 | 1.83 |
| COc1cc(C(O)C2C=CC3C(=O)NC(=O)C3N2Nc2ccccn2)cc(OC)c1OC (stereo not given) | 1.04 | -0.178 | 0.0534 | -0.0338 | -0.62 | -0.128 | -0.243 | 0.416 | 0.531 | -0.0198 |
| CN1C(=O)C2C=CC(C(O)c3ccccc3)N(N(c3ccccc3)c3ccccc3)C2C1=O (stereo not given) | -0.364 | -0.442 | 0.618 | -0.315 | -0.717 | 0.0181 | -0.0904 | 0.235 | 0.911 | 0.514 |
| Cc1ccc(S[C@]2(C(=O)NCCCN(C)C)CC(=O)N(Cc3ccccc3C(F)(F)F)[C@@H]2c2ccc(CO)cc2)cc1 | -0.812 | -0.767 | -1.89 | -0.168 | 0.0625 | -0.0944 | 0.0893 | 0.216 | 0.122 | 0.266 |
| CO[C@H]1O[C@H](CO)[C@@H](OC(=O)Nc2cccc(F)c2)[C@H](OC(=O)Nc2ccccc2)[C@@H]1OC(=O)Nc1ccccc1 | 1.26 | -3.23 | 0.071 | 0.471 | -0.365 | 0.0257 | 0.365 | 0.883 | 0.642 | 0.0941 |
| CC(=O)n1cc(C(O)C2C=CC3C(=O)N(c4ccccc4)C(=O)C3N2Nc2ccc([N+](=O)[O-])cc2)c2ccccc21 (stereo not given) | 0.275 | -0.0176 | -0.712 | 1.73 | 0.571 | -0.0459 | -0.0243 | 0.576 | 1.87 | 1.7 |
